# From PubChem BioAssay AID753 (Emory University Molecular Libraries Screening Center, 2007)
# This is one part of the list. Results filed as inconclusive are left out. A number with no mark means an inactive call.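 The calls were made as follows: active = percent of control activity at or below 60%; inconclusive = HPLC trace unusable from injection failure or solvent front hiding peaks; inactive = the rest, plus ubiquitin peak ratio over a set limit.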
# Molecular target: Ubiquitin carboxyl-terminal hydrolase BAP1 (Homo sapiens) (UniProt Q92560)
# Test: BAP1 ubiquitin ester hydrolysis inhibition – biochemical, Ub-ethyl ester substrate, HPLC readout, orthogonal assay, confirmation (AID 753)
# Conditions: purified BAP1, Ub-ethyl ester hydrolysis, at 20 µM, active compounds read low
# Ubiquitin carboxyl-terminal hydrolase BAP1 (Homo sapiens), sequence (Q92560 whole entry, looked up): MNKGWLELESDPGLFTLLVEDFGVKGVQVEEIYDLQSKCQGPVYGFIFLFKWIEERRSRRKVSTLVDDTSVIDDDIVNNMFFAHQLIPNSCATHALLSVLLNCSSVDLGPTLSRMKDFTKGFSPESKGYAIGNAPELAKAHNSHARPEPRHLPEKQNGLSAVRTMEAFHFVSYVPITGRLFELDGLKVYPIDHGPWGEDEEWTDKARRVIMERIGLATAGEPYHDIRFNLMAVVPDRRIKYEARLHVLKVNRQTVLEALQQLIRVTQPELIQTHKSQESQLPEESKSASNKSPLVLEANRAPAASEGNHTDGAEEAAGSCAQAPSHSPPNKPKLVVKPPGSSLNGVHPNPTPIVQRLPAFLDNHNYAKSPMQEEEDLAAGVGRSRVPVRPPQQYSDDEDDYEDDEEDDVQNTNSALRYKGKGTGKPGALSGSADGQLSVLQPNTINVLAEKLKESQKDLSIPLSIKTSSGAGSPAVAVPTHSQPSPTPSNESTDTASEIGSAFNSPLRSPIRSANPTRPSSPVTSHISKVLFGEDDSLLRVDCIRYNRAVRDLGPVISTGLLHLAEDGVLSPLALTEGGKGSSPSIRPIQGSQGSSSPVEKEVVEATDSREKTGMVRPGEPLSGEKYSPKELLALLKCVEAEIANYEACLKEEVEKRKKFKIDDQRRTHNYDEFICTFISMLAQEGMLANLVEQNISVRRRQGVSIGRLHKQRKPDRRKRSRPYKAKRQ
structure (smiles),measurement,value
CCCCCn1c(=O)c(C(=O)NCc2ccccn2)c(O)c2ccccc21,% of control activity,112%
